The supplement of paper PMC8371130
Structures can show the parent of a compound that is named as a salt.

Test system: HL-1
Assay: relative cell viability (CellTiter-Glo) vs DMSO control (% of DMSO control); higher = more viable cells
Method in brief: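 Cell viability, normalised to vehicle-treated control cells, was read by CellTiter-Glo luminescence. For this, HL-1 mouse atrial cardiomyocytes were plated at 1000 cells per well in 384-well plates alongside compounds at 40, 200, 1000 or 5000 nM in 0.01% DMSO. After a day, plates either spent 48 h in a hypoxic workstation at 1% O2 and then 24 h reoxygenating in a normal incubator, or remained in normoxia for the same period.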

[1] = oxygen condition: hypoxia 48 h (1% O2) + reoxygenation 24 h, 40 nM
[2] = oxygen condition: hypoxia 48 h (1% O2) + reoxygenation 24 h, 200 nM
[3] = oxygen condition: hypoxia 48 h (1% O2) + reoxygenation 24 h, 1000 nM
[4] = oxygen condition: hypoxia 48 h (1% O2) + reoxygenation 24 h, 5000 nM
[5] = oxygen condition: normoxia 72 h, 40 nM
[6] = oxygen condition: normoxia 72 h, 200 nM
[7] = oxygen condition: normoxia 72 h, 1000 nM
[8] = oxygen condition: normoxia 72 h, 5000 nM

Structure (SMILES) | relative cell viability [1] | relative cell viability [2] | relative cell viability [3] | relative cell viability [4] | relative cell viability [5] | relative cell viability [6] | relative cell viability [7] | relative cell viability [8]
CC(C)C(=O)Nc1ccc([N+](=O)[O-])c(C(F)(F)F)c1 [Flutamide] | 108 | 102 | 101 | 38.7 | 98.3 | 101 | 105 | 37
CC1Cc2ccccc2N1NC(=O)c1ccc(Cl)c(S(N)(=O)=O)c1 (centres undefined) [Indapamide] | 106 | 104 | 110 | 114 | 105 | 102 | 106 | 121
NC(=O)OCC(COC(N)=O)c1ccccc1 [Felbamate] | 101 | 106 | 96.3 | 110 | 110 | 107 | 105 | 110
Nc1nc(N)nc(-c2cc(Cl)ccc2Cl)n1 [Irsogladine] | 101 | 104 | 107 | 109 | 98.2 | 104 | 108 | 107
NC(=O)c1ncn([C@@H]2O[C@H](CO)[C@@H](O)[C@H]2O)c1O [Mizoribine] | 103 | 109 | 115 | 108 | 111 | 104 | 103 | 110
CC(C)(OCc1nn(Cc2ccccc2)c2ccccc12)C(=O)O [Bindarit] | 99.2 | 99.8 | 100 | 3.69 | 96.7 | 100 | 95.7 | 3.69
CN(C)CCN(Cc1cccs1)c1ccccn1 [Methapyrilene HCl] | 104 | 104 | 104 | 84.1 | 109 | 107 | 111 | 111
C=CC(=O)N1CCC[C@@H](n2nc(-c3ccc(Oc4ccccc4)cc3)c3c(N)ncnc32)C1 | 98.9 | 96.6 | 101 | 102 | 101 | 90.2 | 90.5 | 102
COc1cc2nc(N3CCN(C(=O)C4COc5ccccc5O4)CC3)nc(N)c2cc1OC (centres undefined) [Doxazosin mesylate] | 104 | 107 | 108 | 106 | 105 | 102 | 103 | 114
Nc1ccn([C@@H]2O[C@H](CO)[C@@H](O)C2(F)F)c(=O)n1 [Gemcitabine] | 3.81 | 3.59 | 4.33 | 3.65 | 3.56 | 3.5 | 3.75 | 3.7
CCN(CC)C(=O)C1(c2ccccc2)CC1CN (centres undefined) [Milnacipran HCl] | 107 | 108 | 105 | 118 | 107 | 101 | 106 | 109
Cl.N=C(N)NCCC[C@H](N)C(=O)O [L-Arginine HCl] | 97.5 | 104 | 104 | 118 | 100 | 104 | 108 | 107
CN1CCN(CCCN2c3ccccc3Sc3ccc(Cl)cc32)CC1 [Prochlorperazine Dimaleate] | 114 | 111 | 106 | 113 | 98.7 | 99.3 | 102 | 105
CC(=O)NS(=O)(=O)c1ccc(N)cc1 [sulfacetamide sodium] | 97.5 | 98.4 | 106 | 104 | 102 | 107 | 107 | 108
Nc1nc(F)nc2c1ncn2[C@@H]1O[C@H](CO)[C@@H](O)[C@@H]1O [Fludarabine] | 104 | 101 | 107 | 109 | 101 | 107 | 104 | 83.7
COc1ccc2cccc(CCNC(C)=O)c2c1 [Agomelatine] | 96.1 | 109 | 84.5 | 113 | 94.3 | 90.4 | 132 | 111
O=NN(CCCl)C(=O)NC1CCCCC1 [Lomustine] | 90.8 | 100 | 93.4 | 66.3 | 108 | 96.2 | 102 | 67
CCOC(=O)[C@H](CCc1ccccc1)N[C@@H](C)C(=O)N1C(=O)N(C)C[C@H]1C(=O)O [Imidapril] | 111 | 103 | 99.3 | 115 | 110 | 103 | 104 | 113
CNC(=C[N+](=O)[O-])NCCSCc1ccc(CN(C)C)o1 [Ranitidine] | 82.2 | 102 | 97.9 | 106 | 90.9 | 105 | 106 | 112
CC(C)(Oc1ccc(Cl)cc1)C(=O)O [Clofibric acid] | 106 | 105 | 108 | 115 | 104 | 106 | 104 | 109
CC(=O)OCC(=O)[C@@]12N=C(C)O[C@@H]1C[C@H]1[C@@H]3CCC4=CC(=O)C=C[C@]4(C)[C@H]3[C@@H](O)C[C@@]12C [Deflazacort] | 90.6 | 90.3 | 97.1 | 77.3 | 89.6 | 92.4 | 95.6 | 99.2
CN1C2CCCC1CC(NC(=O)c1nn(C)c3ccccc13)C2 (centres undefined) [Granisetron HCl] | 103 | 102 | 106 | 101 | 101 | 102 | 105 | 102

Structure (SMILES) | relative cell viability [1] | relative cell viability [2] | relative cell viability [3] | relative cell viability [4] | relative cell viability [5] | relative cell viability [6] | relative cell viability [7] | relative cell viability [8]
CCC(=O)O[C@]1(C(=O)CCl)[C@@H](C)C[C@H]2[C@@H]3CCC4=CC(=O)C=C[C@]4(C)[C@@]3(F)[C@@H](O)C[C@@]21C [Clobetasol propionate] | 98.2 | 94.4 | 94.5 | 97.3 | 92.3 | 90.1 | 88.3 | 94.5
CCOC(=O)[C@H](CCc1ccccc1)N[C@@H](C)C(=O)N1Cc2cc(OC)c(OC)cc2C[C@H]1C(=O)O [Moexipril HCl] | 105 | 102 | 107 | 67.2 | 100 | 98.2 | 90.7 | 64.1
COCCOC(=O)C1=C(C)NC(C)=C(C(=O)OC/C=C/c2ccccc2)C1c1cccc([N+](=O)[O-])c1 (centres undefined) [Cilnidipine] | 101 | 105 | 110 | 109 | 107 | 109 | 103 | 110
C=CCc1cc(OC)c(O)c(C(=O)NCCO)c1 [Alibendol] | 103 | 102 | 108 | 113 | 101 | 104 | 112 | 115
CC(C)(C#N)c1cc(Cn2cncn2)cc(C(C)(C)C#N)c1 [Anastrozole] | 94.2 | 99.5 | 57.7 | 34.5 | 100 | 93.2 | 87.9 | 22.4
CC(=O)O[C@H]1C(=O)[C@@]2(C)[C@H]([C@H](OC(=O)c3ccccc3)[C@]3(O)C[C@H](OC(=O)[C@H](O)[C@@H](NC(=O)c4ccccc4)c4ccccc4)C(C)=C1C3(C)C)[C@]1(OC(C)=O)CO[C@@H]1C[C@@H]2O [Paclitaxel] | 42.4 | 42.8 | 39.9 | 30.5 | 52.3 | 52.2 | 33.2 | 22.2
CCCNCC(O)COc1ccccc1C(=O)CCc1ccccc1 (centres undefined) [Propafenone] | 97.1 | 105 | 108 | 105 | 107 | 102 | 110 | 103
NS(=O)(=O)c1cc2c(cc1Cl)N=C(CSCc1ccccc1)NS2(=O)=O [Benzthiazide] | 103 | 99.8 | 99.3 | 107 | 99.7 | 93.8 | 100 | 105
Cc1c(O)c(=O)ccn1C [Deferiprone] | 108 | 102 | 102 | 112 | 100 | 102 | 107 | 111
COc1ccccc1OCC(O)COC(N)=O (centres undefined) [Methocarbamol] | 104 | 107 | 108 | 119 | 101 | 112 | 106 | 114
CN1C[C@@H]2C[C@H]1CN2c1cc2c(cc1F)c(=O)c(C(=O)O)cn2C1CC1 [Danofloxacin Mesylate] | 106 | 104 | 111 | 108 | 111 | 101 | 103 | 107
N#C[C@@H]1CCCN1C(=O)CNC12CC3CC(CC(O)(C3)C1)C2 [Vildagliptin] | 63.4 | 104 | 114 | 117 | 103 | 95.7 | 99 | 119
CC(C)OC(=O)C(C(=O)OC(C)C)=C1SC=CS1 [Malotilate] | 89.7 | 105 | 115 | 109 | 102 | 104 | 111 | 109
Clc1ccccc1CN1CCc2sccc2C1 [Ticlopidine HCl] | 96.8 | 94.8 | 97 | 103 | 94.9 | 97.1 | 95.5 | 108
Cc1onc(-c2ccccc2)c1-c1ccc(S(N)(=O)=O)cc1 [Bextra] | 101 | 97.9 | 104 | 107 | 103 | 100 | 95.1 | 111
CC(C)(CO)[C@@H](O)C(=O)NCCC(=O)O [Pantothenic acid] | 100 | 103 | 104 | 108 | 100 | 101 | 99.5 | 106
NCCC(O)(P(=O)(O)O)P(=O)(O)O [Pamidronate Disodium] | 98.6 | 106 | 107 | 76.5 | 107 | 99.9 | 108 | 105
O=S(=O)(O)CCS [Mesna] | 105 | 102 | 116 | 120 | 112 | 109 | 112 | 123
COc1ccc(CNc2nc(N3CCC[C@H]3CO)ncc2C(=O)NCc2ncccn2)cc1Cl [Avanafil] | 91.6 | 99.7 | 97.5 | 103 | 101 | 102 | 97.1 | 107
CC1(C)Cc2c(-c3ccccc3)c(-c3ccc(Cl)cc3)c(CC(=O)O)n2C1 [Licofelone] | 97.3 | 94.8 | 97.1 | 105 | 92.9 | 96.5 | 93.5 | 108
CN1C2=CC(=O)/C(=N\NC(N)=O)C=C2CC1S(=O)(=O)O (centres undefined) [Carbazochrome sodium sulfonate] | 99 | 97 | 101 | 112 | 95 | 102 | 89.9 | 108
